# RBX1-CUL1 inh: human ROC1-CUL1 E3 ligase inhibition. in vitro K48 di-Ub FRET, acceptor:donor ratio, 45 min. 140,000 compounds, 0.6% hits. inhibition, % at 10 µM. AID 1347404. P62877+Q13616; in the data active = inhibition above about 25%
# Target sequence (P62877 whole entry, looked up): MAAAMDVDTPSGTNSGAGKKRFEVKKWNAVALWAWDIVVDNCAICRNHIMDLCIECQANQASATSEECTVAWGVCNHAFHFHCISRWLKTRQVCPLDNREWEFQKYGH
# Target sequence (Q13616 whole entry, looked up): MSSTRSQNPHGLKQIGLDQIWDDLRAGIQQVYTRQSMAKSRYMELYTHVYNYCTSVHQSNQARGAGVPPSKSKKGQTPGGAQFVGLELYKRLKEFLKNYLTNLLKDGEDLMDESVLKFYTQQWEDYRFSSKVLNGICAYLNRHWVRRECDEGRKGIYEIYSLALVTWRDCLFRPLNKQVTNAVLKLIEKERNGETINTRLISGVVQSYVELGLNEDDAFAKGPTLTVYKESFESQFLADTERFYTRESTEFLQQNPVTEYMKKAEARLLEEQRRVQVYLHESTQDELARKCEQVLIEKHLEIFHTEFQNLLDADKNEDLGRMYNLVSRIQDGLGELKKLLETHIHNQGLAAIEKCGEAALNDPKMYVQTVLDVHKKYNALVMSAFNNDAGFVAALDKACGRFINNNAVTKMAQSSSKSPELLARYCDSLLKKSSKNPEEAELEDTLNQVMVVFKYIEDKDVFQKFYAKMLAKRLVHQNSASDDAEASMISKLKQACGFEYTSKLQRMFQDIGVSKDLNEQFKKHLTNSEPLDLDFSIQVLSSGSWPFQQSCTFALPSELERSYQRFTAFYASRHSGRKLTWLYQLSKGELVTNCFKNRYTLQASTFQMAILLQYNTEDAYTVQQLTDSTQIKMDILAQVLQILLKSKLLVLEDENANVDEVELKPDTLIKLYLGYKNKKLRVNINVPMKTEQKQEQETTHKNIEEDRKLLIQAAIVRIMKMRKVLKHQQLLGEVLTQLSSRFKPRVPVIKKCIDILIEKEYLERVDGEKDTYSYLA
# Numbers stand for hits; – = inactive. The sample as a whole holds a higher share of hits than the screen did.
SMILES,RBX1-CUL1 inh
COc1cc(-c2ccc(-c3ccccc3)s2)c(OC)cc1-c1ccc(-c2ccccc2)s1,–
O=C1N(CCc2ccccc2)CCCC1(O)CNC1C2CC3CC(C2)CC1C3 (stereo not given),–
Cc1ccc(C(=O)Nc2ccc(-c3cn4cccnc4n3)cc2)cc1,–
O=C1NN(c2ccc(Cl)cc2)C(=O)/C1=C\c1ccc(F)cc1,38
O=C1NC(=O)N(c2ccccc2F)C(=O)/C1=C/c1cccn1-c1ccc(Br)cc1,–
CSc1ccc2c(c1)C=Cc1ccccc1O2,–
O=C1N(c2ccccc2)C[C@@H]2C[C@@H](c3ccsc3)N3CCC[C@@]123,–
CCc1ccccc1N=C1S/C(=C\c2cc(Br)ccc2OCC(=O)O)C(=O)N1c1ccccc1CC,–
Cc1cc(C(=O)O)ccc1-c1ccc(/C=C2/SC(=O)N(C(C)C)C2=O)o1,63.9
O=C(Cc1ccccc1Cl)N1CCC(C2(c3ccccn3)NC(=O)N(CC3CCCO3)C2=O)CC1 (stereo not given),–
O=C(O)c1cccc(-c2ccc(CNC3CCCC3)o2)c1,–
CN(CCC(=O)/C=C/c1ccc(Cl)c(Cl)c1)CCc1ccc2c(c1)OCO2,83
COC(=O)COc1ccccc1/C=C1\C(=O)NC(=O)N(c2ccc(C34CC5CC(CC(C5)C3)C4)cc2)C1=O,41
O=C1C=CC([N+](=O)[O-])=CC(C(=O)/C=C/c2ccccc2)C1=O (stereo not given),83
CC1=C(C#N)C(=O)N(c2ccc(C)c(C)c2)C(=O)C1,–
COCC(=O)N1CCCC1C(=O)Nc1ccc(-c2cccc(F)c2)cc1 (stereo not given),–
C[N+]1(C2CCCCC2)Cc2ccccc2C1,–
O=C(Nc1ccc2nc(SCC(=O)N3CCOCC3)sc2c1)c1cccc(Cl)c1,58
CCCCN1C(=O)C(=Cc2ccc(OCC)c(OC)c2)C(=O)N(CCCC)C1=S,–
COc1ccc2c(c1)C(=O)Cc1ccccc1S2,–
O=C(NCC1CCCO1)c1ccc(C(=O)NCC2CCCO2)nc1 (stereo not given),–
Cc1ccccc1NC(=O)c1c(C)nc(SCC(=O)c2ccc(O)c(O)c2)c(C#N)c1-c1cccnc1,28
CCCOc1ccc([C@@H]2C3CN(C(C)C)CC=C3C(C#N)C(=N)C2(C#N)C#N)cc1OC (stereo not given in full),–
CCN1CCN(Cc2nc3cc(NC(=O)CC(C)C)ccc3n2C)CC1,–
Cc1ccc(/C=C2\C(=O)NN(c3ccc(I)cc3)C2=O)cc1,63
SMILES,RBX1-CUL1 inh
CCN1C(=O)S/C(=C/c2ccc(-c3cc(C(=O)O)ccc3C)o2)C1=O,–
O=C(Nc1cc(Sc2ccccc2)cc(Sc2ccccc2)c1)c1c(F)cccc1F,–
CC(C)CCN(C)c1ccc(/C=C2/C(=O)NN(c3ccc(Br)cc3)C2=O)cc1,–
CC1=C(C#N)C(=O)N(CC(C)O)C(=O)/C1=C/c1ccc(-c2ccc(Br)cc2)o1 (stereo not given),47.0
COc1ccc(-c2ccc3c(N)c(C(=O)Nc4cccc(Br)c4)sc3n2)cc1,–
COc1cccc(CN2CCCC3(CCN(C(=O)c4cscn4)C3)C2)c1 (stereo not given),–
CN=C1CC=CC=C(C(=O)/C=C/c2ccc(C(F)(F)F)cc2)C1=O,–
CN(C)c1ccc(/C=C/C(=O)c2ccc3c4c(cccc24)CC3)cc1,–
Cc1ccc(NC(=O)c2cccc3c2C(=O)c2ccccc2-3)cc1,–
CCNC(=O)c1cn(CC(C)C)cc(C(=O)NCc2ccc(F)cc2)c1=O,–
O=C1NC(=S)N(c2ccc(Cl)cc2)C(=O)/C1=C/c1cccn1-c1cccc(C(=O)O)c1,25
Cc1cccc2c1OC(=O)C(C(c1ccc(N(C)C)cc1)C1C(=O)Oc3c(C)cccc3C1=O)C2=O (stereo not given),91.6
O=C(Nc1cnn(Cc2ccc(Cl)cc2Cl)c1)c1cc2nc3c(c(C(F)(F)F)n2n1)CCc1ccccc1-3,–
COc1cc(/C=C2\C(=O)NN(c3ccc(C)cc3)C2=O)cc([N+](=O)[O-])c1O,–
O=C1N=c2ccc(Br)cc2=C1c1sc(Nc2ccc(O)cc2)nc1O,–
O=C1C(=O)N(c2nnc(SCc3ccc(Cl)cc3)s2)C(c2cccc(O)c2)C1C(=O)c1cc2ccccc2o1 (stereo not given),–
Fc1ccc(-c2nnc3c(Cl)nc4ccccc4n23)cc1,–
Cc1cc(/C=C2\C(=O)NC(=S)N(c3ccccc3F)C2=O)c(C)n1-c1ccc(C(=O)O)c(Cl)c1,86
C=CCN1C(=O)N=C(Cc2ccc(-c3cccc(Br)c3)o2)C1=O,–
CN1C(=O)C(=O)C2c3ccccc3C(=O)c3c(Cl)cc(Cl)c1c32 (stereo not given),33
CCCC(=O)Nc1ccc(C)cc1C,–
CCOC(=O)C1=C(C)N=c2s/c(=C/c3cc(Br)c(O)cc3O)c(=O)n2C1c1ccc(OCC)cc1 (stereo not given),66.5
COc1ccc(C(=O)c2sc3nc(-c4cccs4)cc(C(F)(F)F)c3c2N)cc1,–
Cc1ncoc1C(=O)N1CCCC(Nc2ccc3c(c2)OCCO3)C1 (stereo not given),–
O=C1OC(c2ccccc2)=N/C1=C/c1cccc(OC(=O)c2cccs2)c1,–
SMILES,RBX1-CUL1 inh
CSC1=NC(=Nc2cccc(C)c2)C2(CCCC2)N1c1ccccc1Cl,–
COc1ccc(C(=O)N2CCC(N3CCCC(C(=O)NC4CC4)C3)CC2)o1 (stereo not given),–
Cc1ccc(N2C(=O)C(=O)N=C(Cl)C2Cl)cc1 (stereo not given),–
CCC(=O)C1CCCN(C(=O)CC2(c3ccccc3)CC(=O)N(Cc3ccc4c(c3)OCO4)C2=O)C1 (stereo not given),–
O=C1Oc2ccccc2C(=O)C1Sc1ccc(Cl)cc1 (stereo not given),–
COc1ccc2c(=O)c(I)coc2c1,–
Cc1c(C)n(C)c2ccc(C(=O)Nc3ccc(C(N)=O)cc3)cc12,–
COc1cc(C(c2c(C)[nH]n(-c3ccccc3)c2=O)c2c(C)[nH]n(-c3ccccc3)c2=O)ccc1C,–
O=C(Cn1c(O)c(C=C2C=Nc3ccccc32)sc1=O)N1CCOCC1,–
CC(=O)c1coc2c1C(=O)c1ccccc1C2=O,33.8
CCOC(=O)C1=C(c2ccccc2)N=c2s/c(=C/c3ccccc3O)c(=O)n2C1c1cccc(OC)c1 (stereo not given),–
O=c1[nH]n(-c2cc(Cl)cc(Cl)c2)c(O)c1C=C1C=Nc2ccccc21,–
Cc1ccccc1C(CC(=O)NCc1nccn1C)c1ccccc1 (stereo not given),–
O=C1C(=O)N(c2nnc(SCc3ccc(Cl)cc3)s2)C(c2cccs2)C1C(=O)c1cc2ccccc2o1 (stereo not given),45
CN=C1CC=CC=C(C(=O)/C=C/c2cccc(Oc3ccccc3)c2)C1=O,104.3
CC1CCCCN1c1nc(-c2ccccc2)nc2ccccc12 (stereo not given),–
Nc1nc(N)c2c(F)cccc2n1,–
Brc1nsc(SCSc2nc(Br)ns2)n1,33.3
CCn1c(=O)c2c(nc3n2CCCN3c2cccc(OC)c2)n(C)c1=O,–
Cc1cnc(NCC(c2ccccn2)N2CCOCC2)nc1-c1ncnn1C (stereo not given),–
Cc1ccc(N2C(=O)NC(=O)C(C=Nc3ccc(O)c(C(=O)O)c3)C2=O)cc1 (stereo not given),–
O=C1C(=Cc2nc3ccccc3c(=O)n2Cc2ccccc2)c2ccccc2N1Cc1ccccc1,–
CC1=C(C#N)C(=O)N(C)C(=O)/C1=C\c1ccc(-c2ccc(C(=O)OC(C)C)cc2)o1,–
Cc1cc(C)cc(NC2(c3ccccc3)C(=O)c3ccccc3C2=O)c1,–
COC(=O)c1scc([N+](=O)[O-])c1-c1c([N+](=O)[O-])csc1C(=O)OC,–
CN1CCN(CC#CC=C(c2ccccc2)c2ccccc2)CC1,–
CC1Oc2ccc(S(=O)(=O)N3CCN(c4ccccc4F)CC3)cc2NC1=O (stereo not given),–
Cn1c(=O)n(C)c2cc(NC(=O)C3CCN(Cc4ccccc4)CC3)ccc21,–
CC1=CC(=O)C=C/C1=N\n1c(C)nc2sc(C)c(C)c2c1=O,–
Cc1c(/C=C2/C(=O)NC(=S)N(c3cccc(Cl)c3Cl)C2=O)c2ccccc2n1C,–

# High-throughput results (PubChem)
